Where “and” joins values, the source holds several entries; their conditions need not be identical. Equal entries are not always repeated.
Biological target: Solute carrier family 2, facilitated glucose transporter member 1 (Homo sapiens) (UniProt P11166)
Assay: ST_JUDE_LEISH: Cytotoxicity at 2uM final concentration against transgenic Leishmania Mexicana promastigotes LmGLUT1 that are glucose transport deficient and complemented with the human glucose transporter GLUT1. Activity is measured by DNA content using SYBR green in vitro
Type: functional

Sequence of Solute carrier family 2, facilitated glucose transporter member 1 (Homo sapiens) (P11166 whole entry): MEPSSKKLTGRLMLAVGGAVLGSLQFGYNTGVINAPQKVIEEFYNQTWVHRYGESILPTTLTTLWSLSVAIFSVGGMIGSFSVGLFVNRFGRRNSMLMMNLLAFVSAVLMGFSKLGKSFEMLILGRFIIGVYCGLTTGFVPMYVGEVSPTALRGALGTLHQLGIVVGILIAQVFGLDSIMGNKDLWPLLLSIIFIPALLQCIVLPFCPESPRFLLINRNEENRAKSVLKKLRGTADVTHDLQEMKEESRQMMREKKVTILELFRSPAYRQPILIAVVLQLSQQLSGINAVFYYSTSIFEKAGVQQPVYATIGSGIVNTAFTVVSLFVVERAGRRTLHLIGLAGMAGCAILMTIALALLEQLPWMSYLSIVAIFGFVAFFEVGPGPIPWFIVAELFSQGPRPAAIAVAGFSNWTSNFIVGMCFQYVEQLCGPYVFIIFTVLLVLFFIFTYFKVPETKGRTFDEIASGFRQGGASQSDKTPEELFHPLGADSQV

SMILES | inhibition
C/C=C1/CN2CC[C@H]1C[C@H]2[C@H](O)c1ccnc2ccc(O)cc12 | -0.31%
COc1cccc(C=CC(=O)NC2CCC(CN3CCC(c4c[nH]c5ccccc45)CC3)CC2)c1OC (configuration not stated) | 1.83%
CC[C@H]1CN2CC[C@H]1C[C@@H]2[C@@H](OC(=O)c1ccc(Cl)cc1)c1ccnc2ccc(OC)cc12 | 1.77%

Biological target: Hexose transporter 1 (Plasmodium falciparum) (UniProt O97467)
Assay: ST_JUDE_LEISH: Cytotoxicity at 2uM final concentration against transgenic Leishmania Mexicana promastigotes LmPfHT that are glucose transport deficient and complemented with the Plasmodium falciparum hexose transporter. Activity is measured by DNA content using SYBR green in vitro
Type: functional

SMILES | inhibition
CCN(CC)CCN1C(=O)C(O)(c2ccccc2Cl)c2c1cc(C#N)cc2C(F)(F)F (configuration not stated) | 2.02%
CC[C@H]1CN2CC[C@@H]1C[C@H]2[C@H](O)c1cc(N2CCC(C)CC2)nc2ccc(OC)cc12 | 9.59%
O=C(NC1CCC(CN2CCC(c3c[nH]c4ccccc34)CC2)CC1)c1cn(Cc2ccccc2)c2ccccc12 (configuration not stated) | 1.32%
Cn1nc(C(F)(F)F)cc1-c1ccc(C(=O)NC2CCC(CN3CCC(c4c[nH]c5ccccc45)CC3)CC2)s1 (configuration not stated) | 4.44%
O=C(c1cc(C(F)(F)F)cc(C(F)(F)F)c1)N1CCC(CCN2CCC3(CC2)C(=O)NCN3c2ccccc2)CC1Cc1ccc(Cl)c(Cl)c1 (configuration not stated) | 10.7%
O=C(/C=C/c1ccc(Cl)c(Cl)c1)NC1C2CCC1CC(CN1CCC(c3c[nH]c4ccccc34)CC1)C2 (configuration not stated) | 4.24%
CC[C@H]1CN2CC[C@H]1C[C@H]2[C@@H](O)c1cc(OCCCN(C)C)nc2ccc(OC)cc12 | -1.68%
Cc1ccccc1CNCC(O)c1cccc(C(F)(F)F)c1 (configuration not stated) | 2.2%
O=C(NC1CCC(CN2CCC(c3c[nH]c4ccccc34)CC2)CC1)c1cc(-c2cccc(Cl)c2)n(-c2ccc(Cl)cc2Cl)n1 (configuration not stated) | -0.46%
CN(c1ccnc(Nc2ccc(CS(C)(=O)=O)cc2)n1)C1CCN(Cc2ccccc2)CC1 | 2.62%
CN1C2CCC1c1cc(NC(=O)c3cc(-c4ccc(Cl)cc4)cs3)ccc12 (configuration not stated) | 9.62%
O=C(/C=C/c1cc([N+](=O)[O-])ccc1Cl)NC1CCC(CN2CCC(c3c[nH]c4ccccc34)CC2)CC1 (configuration not stated) | 1.69%
CC[C@H]1C[N+]2([O-])CC[C@@H]1C[C@H]2[C@H](O)c1cc(-c2ccccc2)nc2ccc(OC)cc12 | 2.87%
COc1cc(CN2CCN(c3ccnc(N(C)C4CCN(C)CC4)n3)CC2)cc(Cl)c1O | 7.29%
COc1cc2c(c(OC)c1OC)C[C@H]1c3c(cc4c(c3-2)OCO4)CCN1C | 1.49%
CCN1CCC(N2CCC(n3c(C)nc4cc(C(F)(F)F)ccc43)CC2)CC1 | 3.12%
COC(=O)c1ccc(CC(C)NCC(O)c2cccc(Br)c2)cc1 (configuration not stated) | -1.92%
CN1CCC(COC(=O)C(O)(c2ccccc2)c2ccccc2)C1 (configuration not stated) | -0.69%
CC[C@H]1CN2CC[C@H]1C[C@H]2[C@H](O)c1cc(-c2ccc(F)cc2)nc2ccc(OC)cc12 | -0.06%
O=[N+]([O-])c1ccc(Oc2c(Cl)cc(S(=O)(=O)NC3CCC(CN4CCC(c5c[nH]c6ccccc56)CC4)CC3)cc2Cl)c(Cl)c1 (configuration not stated) | 0.39%

SMILES | inhibition
COc1ccc(C(=O)C2CC2CN2CC=C(c3c[nH]c4cccc(Br)c34)CC2)cc1 (configuration not stated) | 2.54%
COC(=O)c1sccc1NC(=S)NC1CCC(CN2CCC(c3c[nH]c4ccccc34)CC2)CC1 (configuration not stated) | 3.81% and 3.47%
O=C(/C=C/c1ccc(Cl)c(Cl)c1)N(Cc1ccccc1)C1CCC(CN2CCC(c3c[nH]c4ccccc34)CC2)CC1 (configuration not stated) | 2.84%
CC[C@H]1CN2CC[C@H]1C[C@H]2[C@H](O)c1ccnc2ccc(O)cc12 | 2.1%
O=C(NC1CCN(CCc2c[nH]c3ccc(F)cc23)CC1)c1ncc(-c2ccccc2)[nH]1 | 4.4%
CN(c1cc(NC(=O)c2cccs2)ccn1)C1CCN(Cc2ccccc2)CC1 | 3.13%
Cc1[nH]c2c(C)cc(NS(C)(=O)=O)cc2c1C1CCN(CC2CCN(C(=O)/C=C/c3ccc(Cl)c(Cl)c3)CC2)CC1 | 3.63%
CC(=O)N(Cc1cccc(-c2ccc(CNCCc3ccccc3)cc2)c1)C1CCN(Cc2ccccc2)CC1 | 5.39%
COc1ccc2[nH]cc(C3CC4CCC(C3)N4CCC3CCN(C(=O)/C=C/c4ccc(Cl)c(Cl)c4)CC3)c2c1 (configuration not stated) | 1.01%
O=C(NC1CCC(CN2CCC(c3c[nH]c4ccccc34)CC2)CC1)c1ccc(-c2cc(C(F)(F)F)ccc2Cl)o1 (configuration not stated) | 6.53%
CCCCCCC(CC)c1cc(O)c2c(c1)OC(C)(C)c1ccncc1-2 (configuration not stated) | 2.42%
Cc1[nH]c2cc(F)ccc2c1C1=CCN(CCCCC2(C)C(=O)Nc3c(F)cccc32)CC1 (configuration not stated) | 5.17%
CC(=O)C1(c2ccccc2)CCN(CCC2(c3ccc(Cl)c(Cl)c3)CN(C(=O)Nc3cccc(C(F)(F)F)c3)CCO2)CC1 (configuration not stated) | 4.19%
CC[C@H]1CN2CC[C@@H]1C[C@H]2[C@H](O)c1cc(N2CCC(C(N)=O)CC2)nc2ccc(OC)cc12 | 7.92%
COC(=O)c1ccc(CC(C)NCC(O)c2cccc(C(F)(F)F)c2)c(OC)c1 (configuration not stated) | 5.12%
CC(=O)N(Cc1cccc(-c2cccc(CNCc3ccc4c(c3)OCO4)c2)c1)C1CCN(Cc2ccccc2)CC1 | 7.09%
C/C=C1/CN2CC[C@H]1C[C@H]2[C@H](O)c1ccnc2ccc(O)cc12 | -1.31%
COc1cccc(C=CC(=O)NC2CCC(CN3CCC(c4c[nH]c5ccccc45)CC3)CC2)c1OC (configuration not stated) | 2.37%
CC[C@H]1CN2CC[C@H]1C[C@@H]2[C@@H](OC(=O)c1ccc(Cl)cc1)c1ccnc2ccc(OC)cc12 | 0.13%
